Among the test systems are BT-549 breast; MDA-MB-435 melanoma; SW-620 colon; MCF7 breast; HCT-116 colon; HCC-2998 colon; KM12 colon.
Common to all, as to test: NCI-60 one-dose screen, 48 h (100 = growth as untreated, 0 = no growth, -100 = all killed)
Common to all, as to details: 10 µM unless noted

This is part of a sample that, as a whole, favours compounds with a hit. Of some 83,000 tested, about 20% had one in any assay.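 Each cell line was grown in a 96-well plate and treated with one concentration of compound for 48 hours. Values below 10 were considered active.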 A number with no mark means an inactive call. The source made the active and inactive calls.

As for `O=c1c2ccccc2oc2ccc(OCCCCCN3CCCCCC3)cc12`, the growth is 78.5% with BT-549 breast; 73.8% in the assay on MDA-MB-435 melanoma; 77.7% with SW-620 colon; 68.2% with MCF7 breast; 58.4% with HCT-116 colon; 84.6% with HCC-2998 colon. Moreover, the growth with KM12 colon was 68.6%.

`C=C(C)[C@@H]1CC[C@]2(C(=O)OCCCC[P+](c3ccccc3)(c3ccccc3)c3ccccc3)CC[C@]3(C)[C@H](CC[C@@H]4[C@@]5(C)CC[C@H](OC(=O)C(Cl)Cl)C(C)(C)[C@@H]5CC[C@]43C)[C@@H]12`: the growth in the assay with BT-549 breast was -71.6% (active); in the assay with MDA-MB-435 melanoma it was -62.3% (active); in the assay on SW-620 colon, 0.909% (active); in the assay on MCF7 breast, 3.36% (active); with HCT-116 colon, -76.3% (active); in the assay on HCC-2998 colon, -62.8% (active). For the same compound, the growth in the assay on KM12 colon was -54.8% (active).

With `Cc1ccc2nc3nc4ccc[nH]c4cc3c2c1`, the growth in the assay with BT-549 breast is 93.2%; in the assay on MDA-MB-435 melanoma, 106%; in the assay with SW-620 colon, 108%; with MCF7 breast, 2.23% (active); in the assay with HCT-116 colon, 97.1%; with KM12 colon, 47.8%.

Regarding `Cc1cc(C)c(NC(=O)c2sc3nc4c(cc3c2N)CCCCCC4)c(C)c1`, the growth was 53.6% with BT-549 breast; 4.56% (active) in the assay on MDA-MB-435 melanoma; 36.2% in the assay on SW-620 colon; 24.3% in the assay with MCF7 breast; 57.3% in the assay on HCT-116 colon; 84.7% in the assay with HCC-2998 colon. Further, in the assay with KM12 colon, the growth was 49%.

Consider `COc1cc(NC(=O)Nc2cnc(Nc3ccc(N4CCOCC4)cc3)nc2Oc2ccc(F)cc2)cc(OC)c1`, for which the growth in the assay with BT-549 breast was 98.2%; with MDA-MB-435 melanoma it was 88.3%; in the assay on SW-620 colon, 82.7%; in the assay on MCF7 breast, 91%; in the assay on HCT-116 colon, 6.9% (active); with HCC-2998 colon, 101%. For the same compound, the growth with KM12 colon is 92.4%.

`O=C(/C(=C/c1ccc([N+](=O)[O-])cc1)SCc1ccc(Cl)cc1)c1ccc(F)cc1`: the growth is 78.2% in the assay on BT-549 breast; 49.2% in the assay on MDA-MB-435 melanoma; -9.4% (active) in the assay with SW-620 colon; -11.9% (active) in the assay with MCF7 breast; -54.9% (active) in the assay with HCT-116 colon; 84.5% with HCC-2998 colon. Further, the growth in the assay on KM12 colon is 23.3%.

Turning to `CCC1S/C(=N\N=C(/C)c2ccc[nH]2)N(c2ccccc2)C1=O` (stereo unspecified), the growth was 126% with BT-549 breast; 104% with MDA-MB-435 melanoma; 92.8% with SW-620 colon; 117% in the assay on MCF7 breast; 91.6% with HCT-116 colon; 104% in the assay on HCC-2998 colon. Moreover, in the assay with KM12 colon, the growth was 112%.

On to `COCCOCCOCc1n(Cc2ccc3ccccc3c2)c2ccccc2[n+]1Cc1ccc2ccccc2c1`, for which the growth in the assay on BT-549 breast is 1.44% (active); in the assay with MDA-MB-435 melanoma it was 7.86% (active); with SW-620 colon, 18.9%; with MCF7 breast, 7.6% (active); in the assay with HCT-116 colon, 20.1%; in the assay on HCC-2998 colon it was 17.8%. Also, the growth in the assay with KM12 colon is -25.9% (active).

As to `CN(C)CCCn1c2c(c3cc(-c4cccc(S(N)(=O)=O)c4)ccc3c1=O)C(=O)c1ccccc1-2`, the growth in the assay on BT-549 breast was 76.1%; with MDA-MB-435 melanoma, 80.3%; with SW-620 colon, 36.8%; in the assay with MCF7 breast, 27.7%; in the assay with HCT-116 colon, -82.6% (active); with HCC-2998 colon, 77.2%. The growth with KM12 colon was 65.5%.

As to `COc1cc(-c2cn(-c3ccc(Cl)c(Cl)c3)c(=O)[nH]2)cc(OC)c1OC`, the growth is 102% in the assay on BT-549 breast; 96.4% in the assay with MDA-MB-435 melanoma; 109% with SW-620 colon; 87.7% in the assay on MCF7 breast; 78.7% with HCT-116 colon; 99.9% in the assay on HCC-2998 colon. Besides, the growth with KM12 colon is 90.8%.

On to `Cc1ccc(C(=O)/C(=C/c2ccc([N+](=O)[O-])cc2)S(=O)Cc2ccccc2)cc1` (stereo unspecified), for which the growth in the assay with BT-549 breast is 45.8%; in the assay on MDA-MB-435 melanoma, 19.7%; with SW-620 colon it was 2.41% (active); in the assay with MCF7 breast it was 1.83% (active); in the assay on HCT-116 colon, -59.2% (active); in the assay with HCC-2998 colon it was 74.8%. Further, the growth in the assay on KM12 colon is 23.1%.

`O=c1[nH]c(-c2cccc(F)c2)cc2cc(F)ccc12`: the growth is 66.5% in the assay with BT-549 breast; -25.5% (active) in the assay on MDA-MB-435 melanoma; 26.9% with SW-620 colon; 13.6% in the assay on MCF7 breast; 25.4% in the assay with HCT-116 colon; 23.6% in the assay with KM12 colon.

As to `N#Cc1c(-c2ccc(F)cc2)nc(N/N=C/c2c[nH]c3ccccc23)nc1N1CCOCC1`, the growth in the assay with BT-549 breast was 75.5%; in the assay on MDA-MB-435 melanoma, 77.2%; in the assay on SW-620 colon it was 7.62% (active); in the assay on MCF7 breast, 51.5%; in the assay on HCT-116 colon, 44.3%; in the assay with KM12 colon, 40%.

Take `CCCCCCN1C(=O)CN=C1Nc1ccc2cc3ccc(NC4=NCC(=O)N4CCCCCC)cc3nc2c1`: the growth is 78.1% with BT-549 breast; 55.3% with MDA-MB-435 melanoma; -51.6% (active) in the assay on SW-620 colon; 0.96% (active) in the assay with MCF7 breast; 20.1% in the assay on HCT-116 colon; 47.2% in the assay with HCC-2998 colon. Also, the growth in the assay with KM12 colon was 31.1%.

With `CC(=O)ON1CCCC(P(=O)(OCOC(=O)C(C)(C)C)OCOC(=O)C(C)(C)C)C1=O` (stereo unspecified), the growth in the assay with BT-549 breast is -1.15% (active); in the assay on MDA-MB-435 melanoma it was 27%; with SW-620 colon it was 16.5%; in the assay with MCF7 breast it was -1.76% (active); in the assay with HCT-116 colon it was 0.623% (active); in the assay with HCC-2998 colon, -36.8% (active). For the same compound, the growth with KM12 colon was -11.5% (active).

For the compound `O=C(CCCC(=O)Nc1ccc(-n2nnc3cc(Cl)c(Cl)cc32)cc1)Nc1ccc(-n2nnc3cc(Cl)c(Cl)cc32)cc1`, the growth is 51.2% with BT-549 breast; 51.2% in the assay with MDA-MB-435 melanoma; 49.6% in the assay with SW-620 colon; 22.6% with MCF7 breast; 45.3% in the assay with HCT-116 colon; 93.7% in the assay on HCC-2998 colon. In addition, the growth with KM12 colon was 70.9%.

Regarding `CNc1cccc2c1C(=O)c1cccc(N)c1C2=O`, the growth in the assay with BT-549 breast was 30.8%; with MDA-MB-435 melanoma, 36.1%; in the assay with SW-620 colon it was 63.1%; in the assay with MCF7 breast, 25%; in the assay on HCT-116 colon, 31.5%; with HCC-2998 colon, 93.9%. Moreover, the growth with KM12 colon is 35.8%.

Source of the values: PubChem BioAssay (NCI).
